Measurements taken from the supplement of paper PMC10515830.
Where a name gives a salt, the structure may show the parent alone.

Key:
Details in all cases: 10 µM; exposure time 6 h
[1] = test system: Danio rerio larvae (5 dpf); assay: difference in excitability vs DMSO (percentage points); higher = more excitable than DMSO
How it was run: (§1)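 Wild-type zebrafish larvae at 5 dpf were kept in 96-well plates and exposed for 6 h to 100 µL egg water holding library compound at a final concentration of 10 µM. From 3 h into exposure, the plates were held at 28.5 ℃ and photographed every 6 s through a 3-h programme of moving lines and 100 ms, 400Hz tones. Each behaviour was scored by Z-LaP Tracker, a DeepLabCut model, and averaged over 48 larvae per compound. Every value gives the compound mean minus the vehicle control mean, in percentage points.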

[2] = test system: Danio rerio larvae (5 dpf); assay: difference in startle response vs DMSO (percentage points); higher = stronger startle than DMSO
How it was run: as §1

[3] = test system: Danio rerio larvae (5 dpf); assay: difference in activity during first hour vs DMSO (percentage points); higher = more activity than DMSO
How it was run: as §1

[4] = test system: Danio rerio larvae (5 dpf); assay: difference in habituation to acoustic stimuli vs DMSO (percentage points); higher = more habituation than DMSO
How it was run: as §1

[5] = test system: Danio rerio larvae (5 dpf); assay: difference in combined optomotor response to red, green and blue moving lines vs DMSO (percentage points); higher = stronger optomotor response than DMSO
How it was run: as §1

| Structure (SMILES) | difference in excitability [1] | difference in startle response [2] | difference in activity during first hour [3] | difference in habituation to acoustic stimuli [4] | difference [5] |
| --- | --- | --- | --- | --- | --- |
| Nc1c(CC(=O)O)cccc1C(=O)c1ccc(Br)cc1 [Bromfenac (sodium salt)] | 22 | -1.71 | 7.18 | -4.75 | 1.64 |
| C[C@H]1C[C@@H]2[C@H]([C@@H](O)C[C@@]3(C)[C@H]2CC[C@]3(O)C(=O)CO)[C@@]2(C)C=CC(=O)C=C12 [Methylprednisolone] | 2.35 | 0.227 | 10.3 | -3.19 | 9.29 |
| NS(=O)(=O)c1cc2c(cc1C(F)(F)F)NCNS2(=O)=O [Hydroflumethiazide] | 2.46 | 7.8 | 0.32 | -1.14 | -2.31 |
| CC1(C)S[C@@H]2[C@H](NC(=O)COc3ccccc3)C(=O)N2[C@H]1C(=O)O [Penicillin V (potassium salt)] | -4.2 | 2.03 | 11 | 4.18 | -1.93 |
| Clc1ccc(C(Cn2ccnc2)OCc2csc3c(Cl)cccc23)c(Cl)c1 (stereo not given) [Sertaconazole (nitrate)] | 4.31 | -8.13 | -18.2 | -10 | -11.3 |
| CC(=O)O[C@]1(C(C)=O)CC[C@H]2[C@@H]3CCC4=CC(=O)CCC4=C3[C@@H](c3ccc(N(C)C)cc3)C[C@@]21C [Ulipristal Acetate] | 4.89 | -8.5 | -5.48 | 5.46 | -10.6 |
| Cc1nc(-c2ccc(OCC(C)C)c(C#N)c2)sc1C(=O)O [Febuxostat] | -0.635 | 0.974 | -3.02 | 3.9 | 5.26 |
| C[C@@H](NCCCc1cccc(C(F)(F)F)c1)c1cccc2ccccc12 [Cinacalcet (hydrochloride)] | -1.68 | 0.605 | 10.2 | -9.83 | -16.5 |
| C[C@@H](O)[C@@H]1NC(=O)[C@H](CCCCN)NC(=O)[C@@H](Cc2c[nH]c3ccccc23)NC(=O)[C@H](Cc2ccccc2)NC(=O)[C@@H](NC(=O)[C@H](N)Cc2ccccc2)CSSC[C@@H](C(=O)N[C@H](CO)[C@@H](C)O)NC1=O [Octreotide (acetate)] | 11.3 | -0.00387 | -5.09 | -0.654 | 0.73 |
| NS(=O)(=O)c1cc2c(cc1C(F)(F)F)NC(Cc1ccccc1)NS2(=O)=O (stereo not given) [Bendroflumethiazide] | 1.38 | -5.47 | 3.78 | -7.63 | -4.26 |
| CC(C)Cc1ccc(C(C)C(=O)O)cc1 (racemic) [(±)-Ibuprofen] | 15.5 | -4.17 | -2.46 | 3.85 | 6.34 |
| Nc1cccc2c1C(=O)N(C1CCC(=O)NC1=O)C2=O (stereo not given) [Pomalidomide] | 0.1 | 2.2 | 0.787 | 2.64 | 1.26 |
| CC1OC2(CS1)CN1CCC2CC1 (stereo not given) [Cevimeline (hydrochloride)] | -6.36 | -3.25 | 16.4 | -3.9 | -1.46 |
| CC(=O)OCC(=O)[C@@]12OC3(CCCC3)O[C@@H]1C[C@H]1[C@@H]3CCC4=CC(=O)C=C[C@]4(C)[C@@]3(F)[C@@H](O)C[C@@]12C [Amcinonide] | 8.43 | 5.38 | -7.56 | -0.863 | 4.08 |
| CN(C)CCC=C1c2ccccc2CCc2ccccc21 [Amitriptyline (hydrochloride)] | 2.65 | 5.98 | -3.87 | -14.7 | -8.17 |
| CC(=O)O[C@@]12CO[C@@H]1C[C@H](O)[C@@]1(C)C(=O)[C@H](O)C3=C(C)[C@@H](OC(=O)[C@H](O)[C@@H](NC(=O)OC(C)(C)C)c4ccccc4)C[C@@](O)([C@@H](OC(=O)c4ccccc4)[C@H]21)C3(C)C [Docetaxel (hydrate)] | 4.98 | -2.23 | -2.75 | -0.117 | -1.11 |
| CN1C(=O)OC(C)(C)C1=O [Trimethadione] | 6.43 | 11.1 | -6 | 3.86 | -0.0394 |
| CO[C@H]1/C=C/O[C@@]2(C)Oc3c(C)c(O)c4c(O)c(c(/C=N/N5CCN(C)CC5)c(O)c4c3C2=O)NC(=O)/C(C)=C\C=C\[C@H](C)[C@H](O)[C@@H](C)[C@@H](O)[C@@H](C)[C@H](OC(C)=O)[C@@H]1C [Rifampicin] | 2.43 | 2.9 | 8.79 | -1.68 | -3.29 |
| NC[C@@H](O)c1ccc(O)c(O)c1 [L-(-)-Norepinephrine (bitartrate hydrate)] | 5.69 | -4.59 | 23 | -6.22 | 6.76 |
| COCC(=O)Nc1c(I)c(C(=O)NCC(O)CO)c(I)c(C(=O)N(C)CC(O)CO)c1I (stereo not given) [Iopromide] | 3 | -1.37 | 11.3 | 1.33 | 5.16 |
| CCOC(=O)O[C@]1(C(=O)COC(=O)CC)CC[C@H]2[C@@H]3CCC4=CC(=O)C=C[C@]4(C)[C@H]3[C@@H](O)C[C@@]21C [Prednicarbate] | 10.3 | 3.6 | -2.36 | -0.38 | -0.877 |
| CC#CC(=O)N1CCC[C@H]1c1nc(-c2ccc(C(=O)Nc3ccccn3)cc2)c2c(N)nccn12 [Acalabrutinib] | 2.39 | 12.9 | 10.5 | 5 | -2.56 |

| Structure (SMILES) | difference in excitability [1] | difference in startle response [2] | difference in activity during first hour [3] | difference in habituation to acoustic stimuli [4] | difference [5] |
| --- | --- | --- | --- | --- | --- |
| C[C@H]1CN(C[C@H](Cc2ccccc2)C(=O)NCC(=O)O)CC[C@@]1(C)c1cccc(O)c1 [Alvimopan] | 3.61 | 0.764 | -3.96 | 3.02 | -3.48 |
| Cc1cc(C(=O)NNCc2ccccc2)no1 [Isocarboxazid] | 9.42 | 3.52 | -14 | -2.77 | 4.57 |
| NC(=O)Cc1cccc(C(=O)c2ccccc2)c1N [Nepafenac] | 9.24 | 1.72 | -6.03 | 4.01 | -4.77 |
| COc1cc2nccc(Oc3ccc(NC(=O)NC4CC4)c(Cl)c3)c2cc1C(N)=O [Lenvatinib] | 13.6 | 6.75 | -8.05 | 1.57 | 10.3 |
| Cn1c(=O)c2nc[nH]c2n(C)c1=O [Theophylline] | 4.49 | 5.34 | 8.14 | 4.58 | -0.54 |
| CCCc1nc(C(C)(C)O)c(C(=O)OCc2oc(=O)oc2C)n1Cc1ccc(-c2ccccc2-c2nnn[nH]2)cc1 [Olmesartan Medoxomil] | -0.702 | -2.51 | 0.837 | -4.7 | 0.0218 |
| CCCCCCCCCC(=O)N[C@@H](Cc1c[nH]c2ccccc12)C(=O)N[C@H](CC(N)=O)C(=O)N[C@@H](CC(=O)O)C(=O)N[C@@H]1C(=O)NCC(=O)N[C@@H](CCCN)C(=O)N[C@@H](CC(=O)O)C(=O)N[C@H](C)C(=O)N[C@@H](CC(=O)O)C(=O)NCC(=O)N[C@H](CO)C(=O)N[C@@H]([C@H](C)CC(=O)O)C(=O)N[C@@H](CC(=O)c2ccccc2N)C(=O)O[C@@H]1C [Daptomycin] | 12 | 1.46 | 7.99 | -6.5 | 6.83 |
| Cn1ccnc1S [Methimazole] | -1.48 | 3.48 | -0.609 | 0.155 | 3.45 |
| O=C1CN(/N=C/c2ccc(-c3ccc([N+](=O)[O-])cc3)o2)C(=O)N1 [Dantrolene (sodium salt)] | 9.39 | 1.23 | -7.55 | 0.0919 | 0.433 |
| CO/N=C(\C(=O)N[C@@H]1C(=O)N2C(C(=O)O)=C(CSc3nc(=O)c(O)nn3C)CS[C@H]12)c1csc(N)n1 [Ceftriaxone (sodium salt hydrate)] | 3.71 | 4.15 | 12 | -2.08 | 8.58 |
| OC(CCN1CCCCC1)(c1ccccc1)C1CC2C=CC1C2 (stereo not given) [Biperiden (hydrochloride)] | 9.71 | -7.39 | -0.127 | -10.7 | -2.85 |
| CN1C2CCCC1CC(NC(=O)c1nn(C)c3ccccc13)C2 (stereo not given) [Granisetron (hydrochloride)] | 5.31 | 0.419 | 15 | 0.641 | 7.51 |
| CC1(C)O[C@@H]2C[C@H]3[C@@H]4CCC5=CC(=O)C=C[C@]5(C)[C@@]4(F)[C@@H](O)C[C@]3(C)[C@]2(C(=O)CO)O1 [Triamcinolone acetonide] | -3.81 | -2.41 | 12.6 | 3.46 | 7.94 |
| Nc1nc2[nH]cc(CCc3ccc(C(=O)N[C@@H](CCC(=O)O)C(=O)O)cc3)c2c(=O)[nH]1 [Pemetrexed (sodium salt hydrate)] | 7.7 | -0.109 | -1.67 | 4.63 | 5.29 |
| Cn1nnc(-c2ccc(-c3ccc(N4C[C@H](COP(=O)(O)O)OC4=O)cc3F)cn2)n1 [Tedizolid Phosphate] | -1.24 | 8.42 | 3.68 | 2.23 | 0.136 |
| C[C@]12CCC(=O)C=C1CC[C@@H]1[C@@H]2[C@@H](O)C[C@@]2(C)[C@H]1CC[C@]2(O)C(=O)CO [Hydrocortisone] | 1.87 | 0.52 | 14.7 | 1.82 | 9.96 |
| CNC(=O)c1ccccc1Sc1ccc2c(/C=C/c3ccccn3)n[nH]c2c1 [Axitinib] | 4.07 | 1.36 | -1.06 | -0.505 | 6.84 |
| CCCNCC(O)COc1ccccc1C(=O)CCc1ccccc1 (stereo not given) [Propafenone (hydrochloride)] | 14.4 | -3.28 | 8.84 | 0.424 | 6.51 |
| O=C(c1ccccc1)c1ccc2n1CCC2C(=O)O (stereo not given) [Ketorolac (tromethamine salt)] | -0.0297 | 5.09 | -3.37 | 7.86 | -1.11 |
| CCCCCCCCc1ccc(CCC(N)(CO)CO)cc1 [Fingolimod] | 5.87 | -4.94 | -2.73 | -2 | -4.81 |
| COc1c(C)c2c(c(O)c1C/C=C(\C)CCC(=O)OCCN1CCOCC1)C(=O)OC2 [Mycophenolate Mofetil] | 7.89 | -4.66 | -3.09 | -2.74 | 1.02 |
| CO[C@H]1C(=O)[C@]2(C)[C@@H](OC)C[C@H]3OC[C@@]3(OC(C)=O)[C@H]2[C@H](OC(=O)c2ccccc2)[C@]2(O)C[C@H](OC(=O)[C@H](O)[C@@H](NC(=O)OC(C)(C)C)c3ccccc3)C(C)=C1C2(C)C [Cabazitaxel] | 6.19 | 4.59 | 13.7 | 3.39 | 2.83 |
